Molecules are shown by their SMILES. Screen size: about 230,000 compounds; about 310 (0.13%) were called active. Another 2% or so got no clear call; they are omitted. The call rests on the fitted dose curve; in most records, active means well fitted activation curve with a large enough effect; inconclusive means small, poorly fitted or top-dose-only effect; inactive means no such curve, though single readings can be large or run the other way. Shown is part of a subset that was picked to be rich in actives. A call without a number means that no potency is given here.
Potency means the concentration at half of the fitted maximal effect.

The assay can be described thus: qHTS Multiplex Assay to Identify Dual Action Probes in a Cell Model of Huntington: Cytoprotection (ATP). Further: nearly all actives have a fitted effect of over 45% in size.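 On cytoprotection (ATP increase): toxic huntingtin expression switched on by the ecdysone agonist tebufenozide.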 The following applies: PC12 HTT-Q103 induced, ATP luminescence, 40 h; series mostly up to 56.4 µM. The method in brief: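 PC12 cells stably carrying ecdysone-inducible Htt exon 1 (Q103)–GFP were induced with 100 nM tebufenozide (final) alongside library compounds in a dose series. Cytoprotection was scored as retained ATP by ATPlite luminescence.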
A general note: In qHTS, concentration-response curves come from the screen itself.
Take `CC(C)(C)OC(=O)NCCCCC1=CC2=CC(=O)C(C)(OC(=O)c3cccs3)C(=O)C2=CO1` (centres undefined): the cytoprotection (ATP increase) entry was “inactive”.
As to `CCCCCCCC[C@@H](O)/C=C/C=C/C=C\[C@@H](O)CCCC(=O)O`, the cytoprotection (ATP increase) result was “inactive”.
Still for that read-out and setting: to `Clc1ccc(C(Cn2ccnc2)OCc2ccsc2Cl)c(Cl)c1` (centres undefined) belongs “inactive”.
Still for that read-out and setting: the value for `Cc1ccc(NC(=O)O[C@@H]2C(=O)c3cc(Br)ccc3O[C@H]2c2ccc3c(c2)OCO3)cc1Br` was “inactive”; that for `C/C=C(\C)C(=O)O[C@H]1CC(C)=C2C(=O)C=C(C)C2[C@@H]2OC(=O)[C@@](C)(OC(=O)C=C(C)C)C21` (some centres undefined) was “inactive”.
On the same count and under the same terms, the value for `CCCCS(=O)(=O)N1C2=NC(C(=O)OC)=C(C(=O)OC)[C@@H]3N(Cc4ccccc4)c4ccccc4[C@]23C[C@H]1C(=O)OC` was 21.8% [at 10 µM] (inactive); that for `COC(=O)CSc1ccc2nnc(CCNS(=O)(=O)c3ccc(C)cc3)n2n1` was “inactive”; that for `COc1ccccc1CN(C)c1nnnn1-c1ccccc1` was “inactive”.
Regarding `CC(C)C1=CC2=CC[C@H]3[C@](C)(C(=O)O)CCC[C@]3(C)C2CC1` (some centres undefined), the cytoprotection (ATP increase) entry was “inactive”.
On to `CC1(OC(=O)c2ccc(Cl)nc2)C(=O)Cc2cc(-c3ccsc3)ncc2C1=O` (centres undefined), for which the cytoprotection (ATP increase) is -9.48% [at 10 µM] (inactive).
In the case of `N#Cc1ccc(-c2nc3cc(C#N)c(C#N)cc3nc2-c2ccccc2)cc1C#N`, the Potency was 2820 nM (active).
As for `NC(=O)c1c(NC(=O)CSc2nc(N)cc(=O)[nH]2)sc2c1CCCC2`, the cytoprotection (ATP increase) is 2.28% [at 10 µM] (inactive).
Same read-out and setting: to `Cc1ccc(S(=O)(=O)N2CCC(=O)N([C@H](COCc3ccccc3)Cc3ccccc3)CC2)cc1` belongs “inactive”.
Same read-out and setting: to `CC(C)(CNC(=O)c1ccc(Cl)c(S(=O)(=O)N2CCc3ccccc3C2)c1)N1CCOCC1` belongs “inactive”; to `CCCCCCCC1=Cc2ccc(F)cc2C(C(C(=O)OC)C(=O)OC)N1C(=O)OC` (centres undefined), “inactive”; to `O=C1C=C(c2ccccc2)CCC1`, “inactive”.
Still for that read-out and setting: the value for `O=C(/C=C/c1cccc(F)c1)NC1CC1` was “inactive”; that for `COC(=O)C1=C(C(=O)OC)[C@@H]2Nc3ccccc3[C@@]23C[C@@H](C(=O)OC)N(S(=O)(=O)c2ccc([N+](=O)[O-])cc2)C3=N1` was 9.32% [at 10 µM] (inactive).
As for `CC1(OC(=O)C2CCCC2)C(=O)C=C2C=C(c3ccc(C#N)cc3)OC=C2C1=O` (centres undefined), the cytoprotection (ATP increase) result is “inactive”.
Still for that read-out and setting: the value for `C[C@@H]1C(c2ccc(F)cc2)=NN(c2ccc(Br)cc2)[C@H]1C(=O)N1CCOC1=O` was “inactive”.
Take `O=C(NCCSCc1ccccc1)c1ccc(Cl)c(S(=O)(=O)N2CCOCC2)c1`: the Potency is 398 nM (active).
On to `COc1cccc(-c2cc(=O)c3cc(NC(=O)c4ccc(C)cc4)ccc3[nH]2)c1`, for which the cytoprotection (ATP increase) entry is “inactive”.
The same measure, in the same setting: to `COC(=O)c1cc(NC(=O)CN2CCN(C(C)=O)CC2)cc(C(=O)OC)c1` belongs “inactive”; to `COC(C)C(C(=O)OCC1=CCN2CC[C@H](O)[C@@H]12)C(C)C` (some centres undefined), “inactive”.
Take `CCCCc1nnc(NC(=O)CSc2nc(N)cc(=O)[nH]2)s1`: the Potency was 3160 nM (active).
As to `COc1ccc(-c2nc(-c3ccccc3)oc2Nc2ccc3ccccc3c2)cc1`, the cytoprotection (ATP increase) entry is “inactive”.
Same read-out and setting: to `COc1ccc(N2CCN(CCNC(=O)c3nnc(Cc4c(F)cccc4Cl)o3)CC2)cc1` belongs 7.41% [at 0.074 µM] (inactive); to `CC(N)(C(=O)O)c1ccc(-c2nn[nH]n2)cc1` (centres undefined), “inactive”; to `CC(OC(=O)CNS(=O)(=O)/C=C/c1ccccc1)C(=O)Nc1ccc(S(=O)(=O)N2CCCC2)cc1` (centres undefined), 15.7% [at 10 µM] (inactive).
Same read-out and setting: the value for `CCOC(=O)C1=C(C)c2ccccc2OC1(C)C(=O)OCC` (centres undefined) was “inactive”; that for `NCCC(=O)c1ccccc1N` was “inactive”; that for `Cc1cc2oc(=O)cc(-c3ccccc3)c2c(C)c1/C=C/c1ccc(F)cc1` was “inactive”.
As for `O=C1OCCN1C(=O)[C@H]1[C@H](c2ccc(F)cc2)C(c2ccccc2)=NN1c1ccc(Br)cc1`, the cytoprotection (ATP increase) result is “inactive”.
As for `O=C(O)CCC(=O)O`, the cytoprotection (ATP increase) result is “inactive”.

(Values after PubChem BioAssay AID1471 (National Center for Advancing Translational Sciences (NCATS), 2008).)
